Measurements published in PubChem BioAssay (EPA / NIEHS).
Records with an inconclusive call do not appear. Calls of active or inactive are those of the source. The calls were made as follows: active = hit-call score of the fitted dose curve at least 0.9, where 1 is the maximum; inconclusive = response in the unintended direction; inactive = score below 0.9.

How the values were obtained:
[1] = molecular target: Serine/threonine-protein phosphatase PP1-alpha catalytic subunit (Homo sapiens) (UniProt P62136); experiment: NVS_ENZ_hPPP1CA: NovaScreen (NVS) Enzymatic Assay for human Protein Phosphatase 1 Aatalytic subunit Alpha (PPP1CA) (AID 2283200)
Method in brief: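 Chemicals were first screened in duplicate at 25 uM, and those passing threshold (e.g. 30% inhibition) were run as concentration series to 50 uM. Cell-free recombinant protein, 1.33 h read, fluorescent substrate/product mobility-shift detection, normalised to DMSO.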

[2] = molecular target: human Protein Tyrosine Phosphatase Non-receptor Type 1 (PTPN1), PTPN1 (gene 5770) (UniProt P18031); experiment: NVS_ENZ_hPTPN1: NovaScreen (NVS) Enzymatic Assay for human Protein Tyrosine Phosphatase Non-receptor Type 1 (PTPN1) (AID 2283201)
Method in brief: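 Chemicals were first tested in duplicate at 25 uM, and those passing threshold went on to singleton concentration series topping at 50 uM. Recombinant enzyme, specific substrate, product separated by mobility shift, fluorescence read at 1.33 h; activity loss relative to DMSO.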

[3] = molecular target: Tyrosine-protein phosphatase non-receptor type 12 (Homo sapiens) (UniProt Q05209); experiment: NVS_ENZ_hPTPN12: NovaScreen (NVS) Enzymatic Assay for human Protein Tyrosine Phosphatase Non-receptor Type 12 (PTPN12) (AID 2283204)
Method in brief: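 Single-concentration duplicates (25 uM) preceded singleton concentration-response up to 50 uM for chemicals passing threshold. Cell-free recombinant PTPN12 activity was read 1.33 h after dosing via fluorescence after mobility-shift separation; loss of signal versus DMSO.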

[4] = molecular target: Tyrosine-protein phosphatase non-receptor type 13 (Homo sapiens) (UniProt Q12923); experiment: NVS_ENZ_hPTPN13: NovaScreen (NVS) Enzymatic Assay for human Protein Tyrosine Phosphatase Non-receptor Type 13 (PTPN13) (AID 2283205)
Method in brief: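 Screened first at a single 25 uM in duplicate; compounds passing the threshold (e.g. 30% inhibition) were rerun in concentration series, top 50 uM. Recombinant enzyme, fluorescent substrate, mobility-shift separation, 0.5 h read. Data fitted as inhibition relative to DMSO.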

[5] = molecular target: Tyrosine-protein phosphatase non-receptor type 14 (Homo sapiens) (UniProt Q15678); experiment: NVS_ENZ_hPTPN14: NovaScreen (NVS) Enzymatic Assay for human Protein Tyrosine Phosphatase Non-receptor Type 14 (PTPN14) (AID 2283206)
Method in brief: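 Fluorescent substrate turnover by recombinant human PTPN14 was measured 0.5 h after compound addition, with substrate and product separated by mobility shift. Single-point screening at 25 uM, then concentration-response up to 50 uM for chemicals meeting threshold (e.g., 30% inhibition).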

[6] = molecular target: human Protein Tyrosine Phosphatase Non-receptor Type 4 (PTPN4), PTPN4 (gene 5775) (UniProt P29074); experiment: NVS_ENZ_hPTPN4: NovaScreen (NVS) Enzymatic Assay for human Protein Tyrosine Phosphatase Non-receptor Type 4 (PTPN4) (AID 2283208)
Method in brief: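 Screened in duplicate at 25 uM, with hits then titrated to a top concentration of 50 uM. Recombinant Sf9-derived PTPN4 turnover was read by fluorescence with electrophoretic separation, 1.33 h after compound addition. DMSO served as baseline.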

[7] = molecular target: human Protein Tyrosine Phosphatase Receptor Type B (PTPRB), PTPRB (gene 5787) (UniProt P23467); experiment: NVS_ENZ_hPTPRB: NovaScreen (NVS) Enzymatic Assay for human Protein Tyrosine Phosphatase Receptor Type B (PTPRB) (AID 2283211)
Method in brief: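 Recombinant human PTPRB with a fluorescent substrate, product separated by electrophoretic mobility shift; read 1 h after dosing. Primary screen in duplicate at 25 uM; actives then retested in concentration series; loss of signal versus DMSO.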

[8] = molecular target: human Protein Tyrosine Phosphatase Receptor Type F (PTPRF), PTPRF (gene 5792) (UniProt P10586); experiment: NVS_ENZ_hPTPRF: NovaScreen (NVS) Enzymatic Assay for human Protein Tyrosine Phosphatase Receptor Type F (PTPRF) (AID 2283213)
Method in brief: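 Cell-free fluorescence enzyme assay with recombinant protein and substrate; product separated by electrophoretic mobility shift. Read 1 h after dosing, single 25 uM duplicate screen, then concentration-response up to 50 uM; loss of signal vs DMSO.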

[9] = molecular target: human Sirtuin 2 (SIRT2), SIRT2 (gene 22933) (UniProt Q8IXJ6); experiment: NVS_ENZ_hSIRT2: NovaScreen (NVS) Enzymatic Assay for human Sirtuin 2 (SIRT2) (AID 2283217)
Method in brief: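 Single-point duplicate screen at 25 uM, then concentration-response (max 50 uM) for chemicals passing threshold. Enzyme activity of recombinant human SIRT2 measured after 1 hr by fluorescence with mobility-shift separation of product; DMSO baseline.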

[10] = molecular target: human Sirtuin 1 (SIRT1), SIRT1 (gene 23411) (UniProt Q96EB6); experiment: NVS_ENZ_hSIRT1: NovaScreen (NVS) Enzymatic Assay for human Sirtuin 1 (SIRT1) (AID 2283219)
Method in brief: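 Cell-free recombinant SIRT1 with a fluorescent substrate; substrate and product separated by electrophoretic mobility shift and read by fluorescence intensity, 1 h after dosing. Primary screen at 25 uM in duplicate; hits re-run in concentration-response up to 50 uM, relative to DMSO.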

[11] = molecular target: human Vascular Endothelial Growth Factor Receptor 1 (VEGFR1), FLT1 (gene 2321) (UniProt P17948); experiment: NVS_ENZ_hVEGFR1: NovaScreen (NVS) Enzymatic Assay for human Vascular Endothelial Growth Factor Receptor 1 (VEGFR1) (AID 2283226)
Method in brief: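 Kinase activity of recombinant human VEGFR1 was read by fluorescence after electrophoretic separation of product from substrate, 1 h post-dosing; initial duplicate single-point testing at 25 uM, followed by concentration-series follow-up, with DMSO as baseline.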

[12] = molecular target: human Protein Phosphatase, Mg2+/Mn2+ Dependent 1A (PPM1A), PPM1A (gene 5494) (UniProt P35813); experiment: NVS_ENZ_hPPM1A: NovaScreen (NVS) Enzymatic Assay for human Protein Phosphatase, Mg2+/Mn2+ Dependent 1A (PPM1A) (AID 2283198)
Method in brief: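 Primary screen in duplicate at 25 uM, with actives then titrated to a maximum of 50 uM. Recombinant PPM1A dephosphorylation of fluorescent substrate measured at 1 h, with substrate and product separated by mobility shift; inhibition fitted against DMSO.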

[13] = molecular target: human Protein Tyrosine Phosphatase Receptor Type M (PTPRM), PTPRM (gene 5797) (UniProt P28827); experiment: NVS_ENZ_hPTPRM: NovaScreen (NVS) Enzymatic Assay for human Protein Tyrosine Phosphatase Receptor Type M (PTPRM) (AID 2283215)
Method in brief: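 Read-out is fluorescence after electrophoretic separation of substrate and product, taken 1.33 h post-dosing with recombinant enzyme. Compounds screened at 25 uM in duplicate, then concentration series for actives; activity as signal loss relative to DMSO.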

[14] = molecular target: rabbit Imidazoline 2 Central (I2C), CKB (gene 100009085) (UniProt P00567); experiment: NVS_ENZ_rabI2C: NovaScreen (NVS) Enzymatic Assay for rabbit Imidazoline 2 Central (I2C) (AID 2283228)
Method in brief: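 Rabbit brain membranes, cell-free; readout by filter-based scintillation counting 1.5 hours after dosing, loss of signal vs DMSO. Initial duplicate test at 25 uM, then concentration-response with 50 uM top concentration.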

[15] = molecular target: human Rho Associated Coiled-coil Containing Protein Kinase 1 (ROCK1), ROCK1 (gene 6093) (UniProt Q13464); experiment: NVS_ENZ_hROCK1: NovaScreen (NVS) Enzymatic Assay for human Rho Associated Coiled-coil Containing Protein Kinase 1 (ROCK1) (AID 2283214)
Method in brief: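 Compounds first run in duplicate at 25 uM against recombinant human ROCK1, then followed in concentration series. Kinase activity was read 1 h post-dosing by fluorescence with mobility-shift separation, as signal loss relative to DMSO.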

[16] = molecular target: Tyrosine-protein phosphatase non-receptor type 11 (Homo sapiens) (UniProt Q06124); experiment: NVS_ENZ_hPTPN11: NovaScreen (NVS) Enzymatic Assay for human Protein Tyrosine Phosphatase Non-receptor Type 11 (PTPN11) (AID 2283202)
Method in brief: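 Compounds first tested in duplicate at 25 uM; those reaching ~30% inhibition rerun in singleton concentration-response, top 50 uM. Phosphatase activity measured after 0.5 h by fluorescence with mobility-shift separation, relative to DMSO.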

[17] = molecular target: human Sirtuin 3 (SIRT3), SIRT3 (gene 23410) (UniProt Q9NTG7); experiment: NVS_ENZ_hSIRT3: NovaScreen (NVS) Enzymatic Assay for human Sirtuin 3 (SIRT3) (AID 2283222)
Method in brief: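 Cell-free enzyme assay with recombinant protein and fluorescent substrate, product separated by electrophoretic mobility shift; read 1 hour after dosing. Screened in duplicate at 25 uM, then singleton concentration-response up to 50 uM; loss of signal versus DMSO.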

Measured: AC50

Tyrosine-protein phosphatase non-receptor type 12 (Homo sapiens), sequence (Q05209 whole entry, looked up): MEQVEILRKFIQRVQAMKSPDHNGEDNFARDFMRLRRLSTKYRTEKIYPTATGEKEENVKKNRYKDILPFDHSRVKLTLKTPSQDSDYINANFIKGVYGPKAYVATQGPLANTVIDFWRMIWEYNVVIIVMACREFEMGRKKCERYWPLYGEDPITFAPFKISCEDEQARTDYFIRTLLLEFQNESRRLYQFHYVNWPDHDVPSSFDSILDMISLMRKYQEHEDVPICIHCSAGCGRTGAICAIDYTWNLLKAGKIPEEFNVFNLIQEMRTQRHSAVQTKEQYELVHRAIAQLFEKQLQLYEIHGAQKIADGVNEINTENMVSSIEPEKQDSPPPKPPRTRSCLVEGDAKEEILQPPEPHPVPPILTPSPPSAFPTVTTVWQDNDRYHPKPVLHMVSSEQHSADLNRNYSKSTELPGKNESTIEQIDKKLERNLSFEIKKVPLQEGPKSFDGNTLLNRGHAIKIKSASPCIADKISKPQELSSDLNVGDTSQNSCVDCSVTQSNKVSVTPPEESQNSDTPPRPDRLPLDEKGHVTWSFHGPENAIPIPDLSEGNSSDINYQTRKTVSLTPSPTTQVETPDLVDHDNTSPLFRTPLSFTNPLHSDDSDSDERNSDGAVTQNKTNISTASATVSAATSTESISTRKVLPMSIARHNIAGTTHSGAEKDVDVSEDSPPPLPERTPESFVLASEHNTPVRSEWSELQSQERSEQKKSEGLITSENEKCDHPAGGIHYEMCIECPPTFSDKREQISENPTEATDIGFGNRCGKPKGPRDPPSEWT
human Sirtuin 2 (SIRT2), SIRT2 (gene 22933), sequence (Q8IXJ6 whole entry, looked up): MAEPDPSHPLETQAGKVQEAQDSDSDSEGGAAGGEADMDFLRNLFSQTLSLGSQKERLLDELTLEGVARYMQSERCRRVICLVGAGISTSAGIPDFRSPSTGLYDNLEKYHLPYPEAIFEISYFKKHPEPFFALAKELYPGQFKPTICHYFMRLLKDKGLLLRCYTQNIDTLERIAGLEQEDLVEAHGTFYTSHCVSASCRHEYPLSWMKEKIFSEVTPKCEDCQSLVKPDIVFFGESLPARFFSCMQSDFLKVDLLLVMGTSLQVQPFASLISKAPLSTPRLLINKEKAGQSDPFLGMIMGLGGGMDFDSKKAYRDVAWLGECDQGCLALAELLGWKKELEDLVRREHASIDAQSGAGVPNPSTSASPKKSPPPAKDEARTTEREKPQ
Tyrosine-protein phosphatase non-receptor type 13 (Homo sapiens), sequence (Q12923 whole entry, looked up): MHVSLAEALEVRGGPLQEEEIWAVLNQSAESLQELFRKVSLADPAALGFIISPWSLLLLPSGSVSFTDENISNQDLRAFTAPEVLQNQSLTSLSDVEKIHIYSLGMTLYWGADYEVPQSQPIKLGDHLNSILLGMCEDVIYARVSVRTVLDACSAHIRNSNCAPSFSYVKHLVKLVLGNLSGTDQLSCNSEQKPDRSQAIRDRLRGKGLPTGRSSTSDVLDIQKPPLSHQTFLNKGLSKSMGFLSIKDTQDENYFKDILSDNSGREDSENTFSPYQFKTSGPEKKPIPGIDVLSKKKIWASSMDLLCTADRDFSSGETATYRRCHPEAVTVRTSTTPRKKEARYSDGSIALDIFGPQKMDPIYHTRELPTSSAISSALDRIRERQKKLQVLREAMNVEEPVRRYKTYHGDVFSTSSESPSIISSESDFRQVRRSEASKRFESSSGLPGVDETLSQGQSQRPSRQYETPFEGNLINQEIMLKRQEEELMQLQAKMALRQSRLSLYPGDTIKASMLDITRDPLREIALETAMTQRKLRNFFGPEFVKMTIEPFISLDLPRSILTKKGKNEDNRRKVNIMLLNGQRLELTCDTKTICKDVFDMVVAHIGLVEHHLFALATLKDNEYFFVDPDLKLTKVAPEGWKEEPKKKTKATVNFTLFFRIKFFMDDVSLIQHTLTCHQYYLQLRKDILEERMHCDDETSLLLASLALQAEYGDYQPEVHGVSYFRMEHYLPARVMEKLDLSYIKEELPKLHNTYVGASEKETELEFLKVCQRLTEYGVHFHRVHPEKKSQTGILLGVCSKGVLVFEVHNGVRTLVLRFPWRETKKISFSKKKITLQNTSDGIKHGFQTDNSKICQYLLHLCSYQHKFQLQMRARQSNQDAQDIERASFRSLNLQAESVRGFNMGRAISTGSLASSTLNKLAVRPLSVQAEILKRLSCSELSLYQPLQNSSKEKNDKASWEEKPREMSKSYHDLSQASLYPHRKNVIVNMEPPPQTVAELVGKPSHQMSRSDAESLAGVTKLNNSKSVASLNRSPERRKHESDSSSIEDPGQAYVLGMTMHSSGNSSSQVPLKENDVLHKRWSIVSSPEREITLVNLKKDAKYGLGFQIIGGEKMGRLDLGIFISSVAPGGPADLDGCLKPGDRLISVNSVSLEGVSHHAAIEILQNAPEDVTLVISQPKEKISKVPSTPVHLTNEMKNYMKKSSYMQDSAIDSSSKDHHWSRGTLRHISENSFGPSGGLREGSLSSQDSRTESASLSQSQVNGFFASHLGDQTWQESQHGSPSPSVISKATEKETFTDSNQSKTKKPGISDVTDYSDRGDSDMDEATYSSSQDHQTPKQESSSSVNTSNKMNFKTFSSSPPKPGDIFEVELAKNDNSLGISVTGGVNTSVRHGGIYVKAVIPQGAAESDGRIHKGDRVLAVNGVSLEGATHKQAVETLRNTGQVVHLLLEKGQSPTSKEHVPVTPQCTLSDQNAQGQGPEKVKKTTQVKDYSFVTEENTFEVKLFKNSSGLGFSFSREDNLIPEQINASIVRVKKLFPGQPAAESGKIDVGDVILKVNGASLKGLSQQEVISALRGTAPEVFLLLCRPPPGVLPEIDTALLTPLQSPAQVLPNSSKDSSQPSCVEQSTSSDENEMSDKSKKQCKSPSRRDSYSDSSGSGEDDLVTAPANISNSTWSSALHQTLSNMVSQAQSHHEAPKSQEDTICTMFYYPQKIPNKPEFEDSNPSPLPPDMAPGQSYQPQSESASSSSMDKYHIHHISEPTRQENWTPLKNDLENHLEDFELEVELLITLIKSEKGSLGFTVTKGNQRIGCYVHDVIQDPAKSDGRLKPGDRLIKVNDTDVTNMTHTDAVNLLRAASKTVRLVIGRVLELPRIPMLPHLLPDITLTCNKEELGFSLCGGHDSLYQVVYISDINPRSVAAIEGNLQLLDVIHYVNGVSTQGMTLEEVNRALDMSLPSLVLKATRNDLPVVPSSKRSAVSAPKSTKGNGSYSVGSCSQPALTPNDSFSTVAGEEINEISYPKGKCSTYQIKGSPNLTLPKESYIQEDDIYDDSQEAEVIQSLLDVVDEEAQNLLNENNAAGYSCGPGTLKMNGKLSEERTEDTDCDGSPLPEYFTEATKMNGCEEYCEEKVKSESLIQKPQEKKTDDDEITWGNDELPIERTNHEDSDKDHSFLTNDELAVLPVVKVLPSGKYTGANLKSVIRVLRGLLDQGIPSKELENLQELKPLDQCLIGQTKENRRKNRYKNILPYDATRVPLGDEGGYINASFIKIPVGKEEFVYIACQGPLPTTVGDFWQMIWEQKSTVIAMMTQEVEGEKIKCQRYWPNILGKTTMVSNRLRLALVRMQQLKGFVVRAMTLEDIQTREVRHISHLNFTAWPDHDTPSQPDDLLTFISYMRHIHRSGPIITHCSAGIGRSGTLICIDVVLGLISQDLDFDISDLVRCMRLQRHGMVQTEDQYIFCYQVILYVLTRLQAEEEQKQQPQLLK
human Vascular Endothelial Growth Factor Receptor 1 (VEGFR1), FLT1 (gene 2321), sequence (P17948 whole entry, looked up): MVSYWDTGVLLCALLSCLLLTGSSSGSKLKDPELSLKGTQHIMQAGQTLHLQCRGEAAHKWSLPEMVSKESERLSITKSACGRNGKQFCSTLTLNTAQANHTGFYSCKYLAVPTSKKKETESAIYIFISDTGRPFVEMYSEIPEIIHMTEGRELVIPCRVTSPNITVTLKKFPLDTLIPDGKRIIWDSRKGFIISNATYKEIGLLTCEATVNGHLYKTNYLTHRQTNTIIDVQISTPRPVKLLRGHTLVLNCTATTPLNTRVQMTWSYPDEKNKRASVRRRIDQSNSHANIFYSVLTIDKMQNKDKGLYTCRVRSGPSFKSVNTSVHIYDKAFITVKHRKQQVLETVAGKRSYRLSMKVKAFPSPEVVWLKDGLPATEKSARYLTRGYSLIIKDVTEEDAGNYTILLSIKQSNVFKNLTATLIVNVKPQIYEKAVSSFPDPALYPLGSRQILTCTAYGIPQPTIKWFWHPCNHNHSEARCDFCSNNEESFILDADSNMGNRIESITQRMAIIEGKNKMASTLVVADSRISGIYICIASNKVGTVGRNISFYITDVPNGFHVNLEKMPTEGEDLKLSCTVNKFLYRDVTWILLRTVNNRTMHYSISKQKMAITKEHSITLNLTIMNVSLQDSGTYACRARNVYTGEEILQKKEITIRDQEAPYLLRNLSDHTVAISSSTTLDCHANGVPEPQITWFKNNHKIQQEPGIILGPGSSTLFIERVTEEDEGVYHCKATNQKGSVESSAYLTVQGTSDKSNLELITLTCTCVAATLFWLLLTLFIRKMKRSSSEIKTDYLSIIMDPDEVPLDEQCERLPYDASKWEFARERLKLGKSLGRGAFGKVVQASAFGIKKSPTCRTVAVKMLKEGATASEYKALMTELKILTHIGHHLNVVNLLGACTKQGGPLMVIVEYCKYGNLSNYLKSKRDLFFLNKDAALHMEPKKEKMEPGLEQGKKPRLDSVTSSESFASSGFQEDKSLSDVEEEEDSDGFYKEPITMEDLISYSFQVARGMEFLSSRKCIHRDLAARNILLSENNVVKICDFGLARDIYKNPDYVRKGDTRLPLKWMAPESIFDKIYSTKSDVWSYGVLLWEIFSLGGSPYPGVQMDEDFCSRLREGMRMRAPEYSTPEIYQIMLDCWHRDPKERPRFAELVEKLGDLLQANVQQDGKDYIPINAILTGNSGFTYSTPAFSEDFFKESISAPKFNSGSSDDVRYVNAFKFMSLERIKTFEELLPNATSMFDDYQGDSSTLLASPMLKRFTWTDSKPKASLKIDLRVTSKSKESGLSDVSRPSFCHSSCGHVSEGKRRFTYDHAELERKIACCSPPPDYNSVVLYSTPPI

Cc1ccc(N)cc1O
inactive: [1] | [2] | [3] | [4] | [5] | [6] | [7] | [8] | [9] | [10] | [11]

CC(C)(O)c1coc(S(=O)(=O)NC(=O)Nc2c3c(cc4c2CCC4)CCC3)c1
inactive: [12]

CCCCCCc1ccc(O)cc1O
inactive: [1]

CNS(=O)(=O)c1cc(C(=O)N2CCC(CCN3C4CCC3CC(n3c(C)nc5ccccc53)C4)(c3cccc(F)c3)CC2)c(Cl)cc1F (configuration not stated)
inactive: [4] | [9]

CN(C)c1ccc(N=NS(=O)(=O)O)cc1
active: [3] 12.5 µM | [4] 16.4 µM | [14] 23.8 µM
inactive: [2] | [7] | [8] | [13] | [11]

COCCOCCOCCOC
inactive: [1] | [15]

O=C(O)CCN(C1(C(=O)NO)CCCC1)S(=O)(=O)c1ccc(Oc2ccc(F)cc2)cc1
inactive: [12] | [15]

O=C(O)c1cc(N=Nc2ccc(S(=O)(=O)Nc3ccccn3)cc2)ccc1O
inactive: [16] | [3] | [4] | [5] | [6] | [8] | [13] | [11]

CCCCCCCCCCCCc1ccccc1
inactive: [2]

O=c1[nH]c2ccc(S(=O)CCN3CCC(Cc4ccc(F)cc4)CC3)cc2o1 (configuration not stated)
active: [14] 6.76 µM
inactive: [12]

CC[C@H](C)C(=O)O[C@H]1C[C@@H](C)C=C2C=C[C@H](C)[C@H](CC[C@@H]3C[C@@H](O)CC(=O)O3)[C@H]21
inactive: [16] | [9] | [17] | [11]
